Source: PubChem
MEKK3 PB1 HTS = raises or lowers MEK5 binding to the human MEKK3 PB1 domain | Q99759 | bead-based flow cytometry, Alexa488-MEK5 binding to MEKK3; actives lie on both sides; 0 = blocked by unlabeled MEK5, 100 = vehicle | binding response (% of control), % at 10 µM | 290,000 tested, 1.4% active | AID 1529;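 active means binding response more than 3 SD above or below the average of its plate-row segment, actives on both sides; inconclusive means wells at one plate position flagged as instrument error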;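 further: Alexa488 bead fluorescence after subtracting the streptavidin-only scavenger bead signal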
Target sequence (Q99759 whole entry, looked up, the tested form may be a part): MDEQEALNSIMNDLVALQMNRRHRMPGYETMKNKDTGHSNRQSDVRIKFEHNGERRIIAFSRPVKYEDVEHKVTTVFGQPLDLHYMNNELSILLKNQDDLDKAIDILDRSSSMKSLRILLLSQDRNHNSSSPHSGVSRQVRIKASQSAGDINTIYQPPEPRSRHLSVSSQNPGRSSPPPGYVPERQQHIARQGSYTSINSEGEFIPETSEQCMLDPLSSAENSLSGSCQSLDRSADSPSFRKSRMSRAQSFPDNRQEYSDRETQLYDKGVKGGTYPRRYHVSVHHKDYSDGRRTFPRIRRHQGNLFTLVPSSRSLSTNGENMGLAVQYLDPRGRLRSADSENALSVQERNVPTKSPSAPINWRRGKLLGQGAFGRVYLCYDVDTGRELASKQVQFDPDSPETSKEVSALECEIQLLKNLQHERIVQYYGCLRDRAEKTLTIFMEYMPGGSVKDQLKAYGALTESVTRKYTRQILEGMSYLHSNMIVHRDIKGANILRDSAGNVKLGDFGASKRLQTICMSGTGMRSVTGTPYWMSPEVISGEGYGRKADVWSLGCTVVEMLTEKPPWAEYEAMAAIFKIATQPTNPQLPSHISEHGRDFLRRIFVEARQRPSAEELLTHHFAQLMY
MEKK2 WT-MEK5 = raises or lowers MEK5 binding to wildtype human MEKK2 PB1 domain; 290,000 tested, 1.1% active; bead flow cytometry, Alexa488-MEK5 binding to MEKK2 WT; actives lie on both sides; binding response (% of control), % at 10 µM; in the data active means binding response below about 67% or above about 130%; inconclusive means no clear call, values can overlap the other calls; inactive means in between
dFosB activator = activators of mouse delta FosB homodimer; activation, % at 25 µM; AID 493131; 340,000 tested, 0.99% active; P13346; purified delta FosB, TAMRA-CDK5 oligo fluorescence polarization; percent of positive-control signal above neutral wells;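 active means mean activation above about 17%, with every replicate also reaching it, limit read from the data, passing the limit was not always enough; inconclusive means only one of the two conditions met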
MEKK2mut PB1 HTS = signal of MEK5 binding to mutant human MEKK2 PB1 domain | bead flow cytometry, Alexa488-MEK5 binding to MEKK2 mutant | percent response, % at 10 µM | 290,000 tested, 0.35% active | AID 1530; in the data active means percent response above about 24%, passing the limit was not always enough
DNA FID counter = counter-screen for HCV NS3 helicase inhibitors: DNA intercalator displacement | DNA fluorescent intercalator displacement, fluorescence | AID 1845 | inhibition, % at 7.9 µM | 290,000 tested, 0.17% active; in the data active means inhibition above about 37%;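 further: 0% = vehicle and 100% = reference compound; higher means more ethidium bromide displaced from hairpin DNA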
MEKK2wt confirm = raises or lowers MEK5 binding to wildtype human MEKK2, retest; shares compounds with MEKK3 PB1 HTS; bead flow cytometry, Alexa488-MEK5 binding to MEKK2 WT; actives lie on both sides; binding response (% of control), % at 10 µM; 5,900 tested, 2.4% active; in the data active means binding response below about 16% or above about 210%; inactive means in between
MEKK2mut-MEK5 = signal of MEK5 binding to mutant human MEKK2, retest; shares compounds with MEKK3 PB1 HTS; bead flow cytometry, Alexa488-MEK5 binding to MEKK2 mutant; percent response, % at 10 µM; 5,900 tested, 2% active; in the data active means percent response mostly above about 71%, no sharp cut-off; inactive means mostly below about 38%;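 further: higher means compound restores mutant binding toward wildtype level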
MEKK3 confirm = confirmation of inhibitors of MEK5 binding to human MEKK3; bead flow cytometry, Alexa488-MEK5 binding to MEKK3; hits give low values; 5,900 tested, 1.8% active; binding response (% of control), % at 10 µM; shares compounds with MEKK3 PB1 HTS;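 active means binding response below 72% of control, or above a set upper limit, though filed actives all read lower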;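 further: 100% = DMSO only wells and 0% = binding blocked by excess unlabeled MEK5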
An asterisk follows results filed as active; u = inconclusive; x = no result given; [ ] = dose if it differs, or a comment. Rows were chosen to be rich in hits. Some 2.9% of all compounds tested hit in one or more screens of this group.

SMILES | MEKK3 PB1 HTS | MEKK2 WT-MEK5 | dFosB activator | MEKK2mut PB1 HTS | DNA FID counter | MEKK2wt confirm | MEKK2mut-MEK5 | MEKK3 confirm
C/C(=N\N=C\c1ccc(N(C)C)cc1)c1cccc([N+](=O)[O-])c1 | 73*[inhibitor] | 99 | 5 | -1 | 0 | 104 | 11 | 108
CCCCNC(=O)Nc1ccc(C2SCCS2)cc1 | 99 | 103 | -2 | 0 | -4 | x | x | x
Cn1c(-c2ccc(C=O)s2)nc2c3ccccc3c3ccccc3c21 | 90 | 63*[inhibitor] | -14 | -19 | 0 | 75 | -12 | 94
COC(=O)C(F)(F)Sc1c(C)[nH]c2ccccc12 | 79*[inhibitor] | 86 | 1 | -8 | 1 | 105 | 9 | 106
CC1(C)CC(=O)C(C(O)c2cccc([N+](=O)[O-])c2)C(C)(C)N1 (stereo unspecified) | 112 | 111 | -1 | 25* | 3 | 107 | 6 | 104
CCOC(=O)c1cc(-c2ccccc2)sc1NC(=O)CCN1C(=O)c2ccccc2C1=O | 97 | 32*[inhibitor] | 9 | 1 | -1 | 99 | -6 | 98
CN(C)S(=O)(=O)N1CCc2ccccc21 | 108 | 109 | -2 | 5 | -1 | x | x | x
CCCS(=O)(=O)N1CCN=C1SCc1cccc(C)c1 | 103 | 101 | -5 | 4 | -8 | x | x | x
CC(C)NC(=O)C1CC=CCC1C(=O)O (stereo unspecified) | 134* | 107 | 0 | 0 | 0 | 101 | 9 | 103
Cc1ccc(-n2cc(CNCCCn3cccn3)c(-c3cccc(C)c3)n2)cc1 | 104 | 138* | -4 | 24 | 17 | 143 | 15 | 104
O=C(NCCCN1CCOCC1)c1ccc(Cl)cc1[N+](=O)[O-] | 108 | 107 | -2 | -6 | 1 | x | x | x
O=C(O)C(c1ccccc1)N1C(=O)/C(=C\c2ccc(-c3ccc(Br)cc3)o2)SC1=S (stereo unspecified) | 87 | 65*[inhibitor] | -10 | -14 | 14 | 76 | -10 | 94
CCc1nn(CCCC(=O)NCc2ccco2)c(=O)c2cc3occc3n12 | 100 | 98 | 1 | 1 | -24 | x | x | x
O=C(NC(=S)Nc1nc(-c2ccccc2)cs1)c1cccnc1 | 97 | 101 | 1 | -3 | -4 | x | x | x
Nc1ccccc1C(=O)NCCCN1CCN(c2cccc(Cl)c2)CC1 | x | x | -1 | x | x | x | x | x
COc1ccc(CN2CCNC(=O)C2CC(=O)NC2CCCCCC2)cc1C (stereo unspecified) | 104 | 121 | -2 | 3 | -28 | x | x | x
O=C(CCC1CCCN(C(=O)CCN2CCCCC2=O)C1)NCc1ccccc1F (stereo unspecified) | 97 | 95 | 6 | 0 | -9 | x | x | x
CC(C)C(NC(=S)NCc1ccccc1)C(=O)O (stereo unspecified) | 34*[inhibitor] | 43*[inhibitor] | 1 | -10 | -8 | 95 | -2 | 98
Cc1c(C(N)=O)sc2ncn(CC(=O)N(C)C3CCCCC3)c(=O)c12 | 99 | 99 | -3 | 1 | -7 | x | x | x
CCN(CC)S(=O)(=O)c1ccc(OC)c(NC(=O)c2cc3c(=O)n4ccccc4nc3s2)c1 | 130* | 104 | -9 | 0 | -7 | 102 | -1 | 105
Fc1ccc(CSc2ncnc3scc(-c4ccccc4)c23)cc1 | 108 | 103 | -7 | 52* | -6 | 96 | -4 | 101
Cc1[nH]c2ccccc2c1/C=N/NC(=O)c1ccccc1 | 103 | 103 | 0 | 2 | -1 | x | x | x
O=C(OCC1CC(c2ccccc2)=NO1)c1ccco1 (stereo unspecified) | 102 | 103 | -2 | 2 | -8 | x | x | x
O=C(CN1C(=O)S/C(=C\c2ccc(F)cc2)C1=O)NC1C=CS(=O)(=O)C1 (stereo unspecified) | 98 | 98 | 13 | -6 | -2 | x | x | x
COc1ccc(N(C(=O)CNC(=O)c2cccs2)C(C(=O)NCC2CCCO2)c2ccccc2)cc1OC (stereo unspecified) | 96 | 85 | -8 | -11 | -27 | x | x | x
SMILES | MEKK3 PB1 HTS | MEKK2 WT-MEK5 | dFosB activator | MEKK2mut PB1 HTS | DNA FID counter | MEKK2wt confirm | MEKK2mut-MEK5 | MEKK3 confirm
Cc1ccc(-c2[nH]c3ccccc3c2SCCNC(=O)c2cc3ccccc3oc2=O)cc1 | 94 | 96 | -13 | 1 | -2 | x | x | x
CC(C)(C=O)C1=CC(=O)c2ccccc2C1=O | 154* | 105 | -4 | 1 | 0 | 96 | -2 | 99
Cc1ccc(-c2nn(-c3cc(N4CCNCC4)ccc3[N+](=O)[O-])c(=O)c3ccccc23)cc1 | 99 | 145* | 35* | 15 | 19 | 153 | 30 | 109
COc1cccc2cc(C(N)=O)/c(=N/NC(=O)COc3ccc(Cl)cc3)oc12 | 143* | 112 | x | 1 | 0 | 103 | -2 | 100
COc1ccc(Nc2nc(N3CCCCC3)c3ccccc3n2)cc1 | 106 | 136* | 3 | 14 | 3 | 158 | 36 | 112
CC(/C=N/n1c(-c2ccco2)n[nH]c1=S)=C\c1ccccc1 | 134* | 104 | -9 | 0 | -22 | 98 | -2 | 102
CCCC(=O)Nc1nc2nc(-c3ccccc3)cc(-c3ccccc3)n2n1 | 0.0*[inhibitor] | 0.0*[inhibitor] | -23 | -17 | -8 | 103 | 9 | 106
CCOc1ccc(NC(=O)c2cccc3c2C(=O)N(Cc2cccnc2)C3)cc1 | 105 | 114 | -8 | 7 | -19 | x | x | x
COc1ccc(NC(=O)N(C)C[C@H]2Oc3c(NC(=O)C4CC4)cccc3C(=O)N([C@H](C)CO)C[C@@H]2C)cc1 | x | x | -2 | x | x | x | x | x
CCC1(c2ccc(Cl)cc2)NC(=S)N(c2ccccc2)N1 (stereo unspecified) | 128* | 107 | -1 | 0 | -3 | 98 | -2 | 99
CCOc1ccc(/C=N/Nc2ccc(C(F)(F)F)cc2[N+](=O)[O-])cc1O | 106 | 93 | -6 | -6 | 13 | x | x | x
COc1ccc(C(CNC(=O)Cc2ccccc2F)N2CCCCC2)cc1 (stereo unspecified) | 131* | 113 | 0 | -1 | -3 | 108 | -1 | 103
N#Cc1ccccc1NC(=O)c1ccccc1OCC(=O)Nc1ccc2c(c1)oc1ccccc12 | 78*[inhibitor] | 88 | 13 | -11 | 2 | 91 | -33 | 96
Cc1noc(C)c1S(=O)(=O)Nc1ccc(C(=O)NC2CCCCC2)cc1 | 20*[inhibitor] | 33*[inhibitor] | 2 | -32 | -19 | 101 | 6 | 103
COCc1nnc(NC(=O)CCc2ccccc2)s1 | 2.0*[inhibitor] | 2.0*[inhibitor] | 0 | -18 | -3 | 101 | -4 | 100
Cn1c(SCC(=O)O)nnc1-c1ccc2ncccc2c1 | 103 | 100 | x | 1 | 3 | x | x | x
CN(C)CCCN(C(=O)CCOc1ccccc1)c1nc2ccc(F)cc2s1 | 108 | 143* | -55 | 7 | -2 | 126 | 10 | 105
